We go through 9 molecules from PubChem BioAssay (NCATS).

Values without a mark were called inactive. Results filed as inconclusive are left out. Activity calls are given as the source filed them. Unless noted, calls follow the shape of the dose curve; as a rule, active = well fitted curve in either direction with a large enough effect (not every such curve was filed as active); inconclusive = small, poorly fitted or top-dose-only effect, or another doubt; inactive = flat fitted curve, though single readings scatter.

For assay [1], the target named is Lysosomal acid glucosylceramidase (Homo sapiens) (UniProt P04062). In words: Glucocerebrosidase-p2 (AID 348; in the data active = potency below about 10 µM; also: potency is read from the fitted curve at half-maximal effect). Conditions: purified GBA, blue fluorogenic substrate, 40 min. In short, it runs like this:
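Normal human glucocerebrosidase (0.2 nM) with blue fluorogenic substrate (80 uM final) in citrate/phosphate pH 5.9 with 10mM sodium taurocholate, 0.01% tween-20; 40 min RT, NaOH/glycine stop; fluorescence Ex 365/Em 440; AC50 from a titration from 0.6 nM upwards.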

Assay [2] has as its target Cytochrome P450 1A2 (Homo sapiens) (UniProt P05177). In words: p450-cyp1a2 (AID 410; calls by dose curve; also: potency is read from the fitted curve at half-maximal effect). Conditions: recombinant CYP1A2, luciferin-ME demethylation, luminescence; series mostly up to 57 µM. A digest of the protocol: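 O-Demethylation of luciferin 6' methyl ether by human CYP1A2 is monitored as luciferase luminescence. Substrate sits at Km (100uM); enzyme is 20nM. Values are scaled to 57 uM furafylline as maximal inhibition.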

The target of assay [3] is Glucocorticoid receptor (Homo sapiens) (UniProt P04150). Nature of the assay: GR-GFP Redistribution (AID 450;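 active = compounds whose dose series gives a full or clear partial fitted curve of increased nuclear translocation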; also: potency is read from the fitted curve at half-maximal effect). As to conditions: U2OS GR-GFP nuclear translocation, laser cytometry, 2 h.
The target is the same in assay [4]. Nature of the assay: GR-EFC Redistribution (AID 451; calls by dose curve; also: potency is read from the fitted curve at half-maximal effect). As to conditions: CHO-K1 GR-EFC translocation, beta-gal luminescence, 2 h. A digest of the protocol: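 CHO-K1 cells expressing nuclear EA and GR-ED fragments of b-gal; compounds titrated up to 46 uM final, 2 h at 37 C. GR nuclear translocation read as complemented b-gal luminescence after 1 h RT detection.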

Assay [5] concerns the target 3',5'-cyclic-AMP phosphodiesterase 4B (Homo sapiens) (UniProt Q07343). In words: qHTS Assay for Inhibitors of PDE-IV (AID 607; active = well fitted activation curve with a large enough effect in the main read-out, with a control signal flat, not every such curve was filed as active; also: % of control where 0% means no effect). As to conditions: HEK293 ACTOne CNG channel cells, membrane potential fluorescence; series mostly up to 22.9 µM. A digest of the protocol: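 HEK293 ACTOne cells with CNG channel (1000/well), endogenous PDE4; membrane potential dye, compounds up to 22.9 uM final. Fluorescence Ex 535/Em 590; RO 20-1724 (100 uM final) as reference.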
For orientation: Quantitative high-throughput screening tests each substance at several concentrations.

The target in assay [6] is Cytochrome P450 3A4 (Homo sapiens) (UniProt P08684). Nature of the assay: qHTS Assay for Activators of Cytochrome P450 3A4 (AID 885; active = well fitted curve in the direction sought with a large enough effect; an effect the other way counts as inactive or inconclusive; also: nearly all actives have a fitted effect of over 65% in size). Conditions: recombinant CYP3A4, Luciferin-PPXE luminescence, 60 min; series mostly up to 57.1 µM. A digest of the protocol:
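Human CYP3A4 dealkylates Luciferin-PPXE to luciferin, which luciferase detection converts to light. Substrate was at its KM (25uM), buffer 200mM KPO4, reaction 60 min at RT.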

Assay [7] in a line: Primary qHTS for small molecule stabilizers of the endoplasmic reticulum resident proteome: Secreted ER Calcium Modulated Protein (SERCaMP) assay (AID 1508630; active = well fitted curve in the direction sought with a large enough effect; an effect the other way counts as inactive or inconclusive; also: % is scaled to controls: 0 for no effect and ±100 for the full control effect). Conditions: SH-SY5Y GLuc-SERCaMP (Gaussia luciferase released on ER calcium loss) secretion, thapsigargin, luminescence; series mostly up to 38.4 µM. A digest of the protocol:
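The SH-SY5Y reporter protocol was run at 3 concentrations up to 38.3 uM (primary) or 11 concentrations (follow-up): 16 h compound, 100 nM thapsigargin for 4 h, then extracellular luciferase luminescence.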

Assay [8] has as its target Mitogen-activated protein kinase 10 (Mus musculus) (UniProt Q61831). In words: JNK3 AlphaScreen Assay (AID 530).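 Also: kinase came from lysate of stimulated human HepG2 cells; signal reports phosphorylation of biotinylated GST-cJun 1-79 at Ser73 with 10 µM ATP; % is scaled to controls: 0 for no effect and ±100 for the full control effect.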 As to conditions: JNK3 lysate, c-Jun phosphorylation; series mostly up to 57.1 µM. A digest of the protocol:
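Activity was read by AlphaScreen after JNK3-containing HepG2 lysate (cytokine pre-activated) phosphorylated biotinylated GST-cJun with 10 uM ATP at room temperature. Phospho-Ser73 cJun antibody with Protein-A acceptor beads provided detection.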

The nature of assay [9]: Stat Signaling Pathway (AID 446).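 Also: ME-180 cervical cancer cells given 40 pM IL-6 alongside compound; SIE-controlled beta-lactamase reporter measured as 460/530 nm FRET emission ratio; % is scaled to controls: 0 for no effect and ±100 for the full control effect.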 As to conditions: ME-180 SIE beta-lactamase reporter, IL-6 stimulated, 5 h; at 7.69 µM (top of the series) unless noted. A digest of the protocol: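 Normalization used AC90 stimulation (300 pM IL-6) and AC90 inhibition (125 nM pan-JAK inhibitor at 40 pM IL-6). The underlying signal is SIE-driven beta-lactamase in ME-180 cells after 5 h IL-6 exposure with compound.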

Assay [10] is described as follows: AP1 Signaling Pathway (AID 357).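 Also: ME-180 reporter cells stimulated with EGF at its EC50 level; % is scaled to controls: 0 for no effect and ±100 for the full control effect.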 As to conditions: ME-180 (cervical carcinoma) AP-1-bla reporter, EGF-induced, beta-lactamase ratio, 5 h; at 7.69 µM (top of the series) unless noted. A digest of the protocol: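 First, ME-180 AP-1-bla cells were cultured overnight at 37 °C in low-serum Opti-MEM. Next, titrated compounds with EC50 EGF were incubated 5 hours. Finally, CCF4 was added for 2.5 hours and the 460/530 nm ratio recorded.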

Assay [11] in a line: NFAT Signaling Pathway (AID 444). As to conditions: Jurkat NFAT-bla M1, carbachol, beta-lactamase ratio, 5 h; at 7.69 µM (top of the series) unless noted. A digest of the protocol: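 Jurkat cells with NFAT-driven β-lactamase reporter and co-expressed M1 receptor, stimulated with carbachol (final 1 uM, ~EC50), compound titration, 5 h at 37 °C. CCF4 loaded 1 h at RT; 460/530 nm ratio gave %activity and AC50.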

The target in assay [12] is Cytochrome P450 3A4 (Homo sapiens) (UniProt P08684). In words: qHTS Assay for Inhibitors and Substrates of Cytochrome P450 3A4 (AID 884; active = well fitted curve in the direction sought with a large enough effect; an effect the other way counts as inactive or inconclusive; also: potency is read from the fitted curve at half-maximal effect; nearly all actives have a fitted effect of over 50% in size). Conditions: recombinant CYP3A4, Luciferin-PPXE luminescence; series mostly up to 57.1 µM. In short, it runs like this: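 Luminescent readout of luciferin produced by CYP3A4 (20 nM) dealkylation of Luciferin-PPXE, 25 uM (its KM). NADPH-driven reaction ran 60 min at RT after 10 min compound preincubation; data scaled to 57 uM ketoconazole as 100% inhibition.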

Assay [13] is described as follows: Confirmation and Secondary Assay for Modulators of Hemoglobin Beta Chain Splicing at IVS2 654 locus (AID 910; active = well fitted curve in the direction sought with a large enough effect; an effect the other way counts as inactive or inconclusive;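 also: HeLa cells stably carrying EGFP split by mutant beta-globin IVS2-654 intron; % of control where 0% means no effect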). As to conditions: HeLa EGFP-654 splicing reporter, GFP fluorescence, 48 h; series mostly up to 38.3 µM. A digest of the protocol:
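HeLa cells stably expressing EGFP interrupted by β-globin IVS2-654 intron, seeded overnight in Opti-MEM/2% FCS, then treated 2 days at 37 °C. Restored splicing read as total peak GFP intensity per well by laser scanning cytometry (488 nm excitation, 500–520 nm emission); 500 nM antisense PNA as control.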

Chain of Lysosomal acid glucosylceramidase (Homo sapiens) (P04062 whole entry, looked up): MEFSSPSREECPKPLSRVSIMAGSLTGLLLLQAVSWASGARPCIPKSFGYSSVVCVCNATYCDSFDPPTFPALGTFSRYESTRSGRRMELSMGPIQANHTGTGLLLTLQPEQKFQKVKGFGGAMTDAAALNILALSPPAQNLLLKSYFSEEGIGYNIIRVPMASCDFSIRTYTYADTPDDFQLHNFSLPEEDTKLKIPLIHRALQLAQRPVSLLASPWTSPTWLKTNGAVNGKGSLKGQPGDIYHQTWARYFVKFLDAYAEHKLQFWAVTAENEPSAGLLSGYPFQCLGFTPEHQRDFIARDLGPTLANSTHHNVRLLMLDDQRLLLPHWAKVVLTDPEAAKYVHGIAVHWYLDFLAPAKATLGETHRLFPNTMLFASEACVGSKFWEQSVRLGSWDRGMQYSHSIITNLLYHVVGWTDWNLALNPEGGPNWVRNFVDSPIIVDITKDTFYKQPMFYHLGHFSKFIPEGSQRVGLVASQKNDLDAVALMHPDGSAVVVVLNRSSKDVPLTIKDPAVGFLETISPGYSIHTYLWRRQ
Chain of Cytochrome P450 3A4 (Homo sapiens) (P08684 whole entry, looked up): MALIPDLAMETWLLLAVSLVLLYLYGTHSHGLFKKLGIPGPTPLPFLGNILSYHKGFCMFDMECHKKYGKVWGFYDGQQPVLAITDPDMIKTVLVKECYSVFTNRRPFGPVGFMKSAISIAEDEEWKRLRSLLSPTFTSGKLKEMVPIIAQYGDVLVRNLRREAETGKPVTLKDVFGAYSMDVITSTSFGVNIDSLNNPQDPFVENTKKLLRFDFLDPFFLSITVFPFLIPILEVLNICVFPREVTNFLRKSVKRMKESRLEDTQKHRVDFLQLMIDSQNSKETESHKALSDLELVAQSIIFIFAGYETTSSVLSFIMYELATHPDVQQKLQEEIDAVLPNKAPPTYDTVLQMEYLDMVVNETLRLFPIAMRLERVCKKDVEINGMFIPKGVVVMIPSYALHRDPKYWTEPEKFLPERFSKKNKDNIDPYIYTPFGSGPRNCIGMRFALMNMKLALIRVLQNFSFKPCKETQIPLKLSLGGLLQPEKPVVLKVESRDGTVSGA
Chain of 3',5'-cyclic-AMP phosphodiesterase 4B (Homo sapiens) (Q07343 whole entry, looked up): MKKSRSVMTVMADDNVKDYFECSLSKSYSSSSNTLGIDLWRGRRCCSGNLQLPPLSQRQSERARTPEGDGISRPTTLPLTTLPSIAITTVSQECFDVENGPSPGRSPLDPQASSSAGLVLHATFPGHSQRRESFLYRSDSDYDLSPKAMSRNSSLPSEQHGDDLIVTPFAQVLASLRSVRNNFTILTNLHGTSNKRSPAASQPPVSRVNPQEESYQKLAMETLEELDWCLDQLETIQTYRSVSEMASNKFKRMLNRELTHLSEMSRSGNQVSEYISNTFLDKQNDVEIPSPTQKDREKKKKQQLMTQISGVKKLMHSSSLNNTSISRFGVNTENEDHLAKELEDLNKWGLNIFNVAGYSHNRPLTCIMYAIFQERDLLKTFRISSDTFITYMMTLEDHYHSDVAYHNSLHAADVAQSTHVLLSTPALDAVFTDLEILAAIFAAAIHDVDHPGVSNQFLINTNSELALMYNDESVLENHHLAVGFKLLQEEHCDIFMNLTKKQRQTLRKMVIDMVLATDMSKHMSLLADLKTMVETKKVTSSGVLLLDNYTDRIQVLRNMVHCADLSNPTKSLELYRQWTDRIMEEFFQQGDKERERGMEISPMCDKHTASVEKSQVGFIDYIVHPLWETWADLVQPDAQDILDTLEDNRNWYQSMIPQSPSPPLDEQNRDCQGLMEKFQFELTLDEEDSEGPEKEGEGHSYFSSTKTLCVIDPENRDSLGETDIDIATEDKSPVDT
Chain of Glucocorticoid receptor (Homo sapiens) (P04150 whole entry, looked up, the tested form may be a part): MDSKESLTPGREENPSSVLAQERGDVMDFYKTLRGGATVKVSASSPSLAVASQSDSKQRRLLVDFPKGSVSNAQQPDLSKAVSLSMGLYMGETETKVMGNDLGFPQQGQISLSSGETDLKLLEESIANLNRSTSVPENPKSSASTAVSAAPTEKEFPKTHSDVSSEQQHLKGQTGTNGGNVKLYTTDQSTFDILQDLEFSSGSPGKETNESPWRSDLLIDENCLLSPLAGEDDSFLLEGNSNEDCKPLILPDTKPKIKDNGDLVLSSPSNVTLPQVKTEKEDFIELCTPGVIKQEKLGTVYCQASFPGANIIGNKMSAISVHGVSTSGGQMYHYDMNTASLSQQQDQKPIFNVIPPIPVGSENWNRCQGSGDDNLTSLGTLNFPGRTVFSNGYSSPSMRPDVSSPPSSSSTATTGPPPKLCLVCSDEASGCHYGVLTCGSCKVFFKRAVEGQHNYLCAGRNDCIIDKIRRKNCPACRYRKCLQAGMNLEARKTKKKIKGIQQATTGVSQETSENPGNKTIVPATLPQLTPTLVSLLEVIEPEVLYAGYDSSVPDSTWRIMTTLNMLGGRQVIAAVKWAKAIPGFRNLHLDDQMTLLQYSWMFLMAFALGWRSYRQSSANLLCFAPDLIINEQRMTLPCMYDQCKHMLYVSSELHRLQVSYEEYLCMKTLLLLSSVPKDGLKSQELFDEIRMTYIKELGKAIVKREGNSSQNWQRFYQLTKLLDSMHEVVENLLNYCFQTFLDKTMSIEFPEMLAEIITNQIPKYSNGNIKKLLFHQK
Chain of Cytochrome P450 1A2 (Homo sapiens) (P05177 whole entry, looked up): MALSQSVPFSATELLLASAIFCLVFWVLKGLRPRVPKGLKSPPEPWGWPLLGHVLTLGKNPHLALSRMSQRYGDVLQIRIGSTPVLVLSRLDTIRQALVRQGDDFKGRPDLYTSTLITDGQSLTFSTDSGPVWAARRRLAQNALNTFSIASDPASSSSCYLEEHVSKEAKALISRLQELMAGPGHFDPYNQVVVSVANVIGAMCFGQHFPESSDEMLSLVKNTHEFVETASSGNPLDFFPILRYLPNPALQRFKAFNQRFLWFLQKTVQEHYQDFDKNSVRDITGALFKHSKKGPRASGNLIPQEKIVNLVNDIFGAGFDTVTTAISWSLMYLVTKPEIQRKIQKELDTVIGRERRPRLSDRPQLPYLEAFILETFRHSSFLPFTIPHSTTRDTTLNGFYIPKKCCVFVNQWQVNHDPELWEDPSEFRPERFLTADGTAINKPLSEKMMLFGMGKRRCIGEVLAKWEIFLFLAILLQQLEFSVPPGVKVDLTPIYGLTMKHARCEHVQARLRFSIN

Take `O=c1c(-c2cccs2)nc2cnc(Oc3cccc(Cl)c3)nc2n1C[C@H]1CCCO1`: the Potency was more than 11.4 µM in assay [1], 3.16 µM (active) in [2], more than 9.22 µM in assay [3] and more than 46 µM in assay [4]. The Potency entry in assay [5] and in assay [6] was “inactive” each time. Also, in assay [7], the result was inactive.

Turning to `CCNc1ncc2nc(-c3ccc(Cl)cc3)c(=O)n(-c3ccccc3)c2n1`, the Potency is more than 11.4 µM in assay [1], 1 µM (active) in [2], more than 9.22 µM in assay [3] and more than 46 µM in assay [4]. The Potency entry in assay [8] is “inactive”. Besides, in assay [7], the result was inactive.

As for `COc1ccc(-c2nc3cnc(N(C)C)nc3n(CCc3ccccc3)c2=O)cc1`, the Potency was more than 11.4 µM in [1], 1.26 µM (active) in assay [2] and more than 46 µM in assay [4]. In addition, the activity, negative = inhibition in assay [9] was 121% [activator] (active). The Potency result in [5] was “inactive”. Further, the result in [7] was inactive.

In the case of `COc1ccccc1CNc1nc(-c2ccc(N(C)C)cc2)nc2ccccc12`, the figures for the activity change, negative = inhibition in assay [10] and in assay [11] were 1.38% and -29.6%, respectively. Besides, the Potency was 2.51 µM (active) in [2], more than 46 µM in assay [3], more than 46 µM in assay [4] and 3.16 µM (active) in assay [12]. In addition, in assay [9], the activity, negative = inhibition was 20.3%. The Potency result in [8], in assay [5], in [6] and in assay [13] was “inactive” in each case. The outcome in [7] was inactive.

With `O=c1c(-c2cccs2)nc2cncnc2n1C1CC1`, the activity change, negative = inhibition is 0.545% in assay [10] and -2.79% in assay [11]. Further, the Potency in [2] was 2.51 µM (active); in [3], more than 9.22 µM; in assay [4] it was more than 46 µM. Moreover, the activity, negative = inhibition in [9] was -5.35%. Further, the Potency entry in assay [8] and in [6] was “inactive” in each case. The result in assay [7] was inactive.

As to `c1ccc(-c2ccc(N3CCCC4(CCNCC4)C3)cc2)cc1`, the activity change, negative = inhibition in assay [10] is 9.27%; in assay [11], 24.2%. The Potency in [2] is 10 µM (active); in assay [4], more than 46 µM. Further, in assay [9], the activity, negative = inhibition was -2.12%. Besides, the Potency entry in assay [5] and in assay [6] was “inactive” in each case. Besides, the outcome in [7] was inactive.

As for `CC(C)NC(=O)N1CC[C@@]2(CCCN(C(=O)c3ccco3)C2)C1`, the activity change, negative = inhibition was -6.33% in assay [10] and 5.58% in [11]. Also, the activity, negative = inhibition in [9] was 8.1%. The Potency in [4] was more than 46 µM. Moreover, the Potency entry in [8] and in [5] was “inactive” throughout. Moreover, the result in assay [7] was inactive.

In the case of `CN(C)c1ncc2nc(-c3ccc(Cl)cc3)c(=O)n(C3CC3)c2n1`, the Potency in [1] was more than 11.4 µM; in assay [3], more than 9.22 µM; in assay [4], more than 46 µM. The Potency entry in assay [8] and in assay [5] was “inactive” throughout. Moreover, the result in assay [7] was inactive.

For the molecule `CCNc1ncc2nc(-c3ccccc3)c(=O)n(Cc3ccc(F)cc3)c2n1`, the Potency was more than 11.4 µM in [1], 3.16 µM (active) in assay [2], more than 9.22 µM in assay [3] and more than 46 µM in assay [4]. For the same molecule, the activity, negative = inhibition in assay [9] is 82.9% [activator] (active). Moreover, the Potency entry in assay [5] and in assay [6] was “inactive” throughout. Moreover, in [7], the outcome was inactive.
